Measured values taken from publication PMC7862700, “An all-to-all approach to the identification of sequence-specific readers for epigenetic DNA modifications on cytosine”.

Key:
Assay in all cases: DAPPL (digital affinity profiling via proximity ligation, sequencing); 10 mM Tris-HCl pH 7.5, 50 mM NaCl, 1 mM DTT, 4% glycerol, room temperature, 30 min; GST-TFs on glutathione beads, 16-mer random dsDNA library, 0.1% formaldehyde crosslink after washing; high values mean tight binding
FLI1 = target: T1, FLI1 (Homo sapiens, UniProt Q01543 1-452); conditions: protein: recombinant; tags: N-terminal GST; dsDNA, one strand shown
T1 sequence: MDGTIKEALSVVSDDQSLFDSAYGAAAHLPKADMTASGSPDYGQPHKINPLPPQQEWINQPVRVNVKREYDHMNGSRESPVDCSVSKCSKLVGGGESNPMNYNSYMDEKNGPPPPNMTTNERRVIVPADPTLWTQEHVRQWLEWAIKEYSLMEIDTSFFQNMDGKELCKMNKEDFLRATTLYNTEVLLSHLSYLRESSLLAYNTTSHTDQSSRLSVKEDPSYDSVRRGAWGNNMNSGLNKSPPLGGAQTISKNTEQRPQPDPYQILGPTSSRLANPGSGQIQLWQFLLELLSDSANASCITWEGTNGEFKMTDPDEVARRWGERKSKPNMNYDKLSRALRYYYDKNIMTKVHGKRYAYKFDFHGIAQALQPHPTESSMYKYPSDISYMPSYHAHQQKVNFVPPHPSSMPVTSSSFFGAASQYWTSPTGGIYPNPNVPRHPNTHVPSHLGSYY
Outline: (§1)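 A tag-only sample was pooled with DNA-barcoded human transcription factors that had been expressed in yeast as GST fusions and captured on glutathione beads. The pools were incubated for 30 min at room temperature with 200 nmole of a random double-stranded 16-mer DNA library in Tris/NaCl/DTT/glycerol buffer, then washed, crosslinked with 0.1% formaldehyde, proximity-ligated (BsaI/T4 ligase, 1 h, 37 °C), PCR-amplified and sequenced on an Illumina NextSeq500. Binding signal is each hexamer's read frequency for a factor divided by its frequency for the tag-only sample.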

ELK1 = target: T2, ELK1 (Homo sapiens, UniProt P19419 1-428); conditions: protein: recombinant; tags: N-terminal GST; dsDNA, one strand shown
T2 sequence: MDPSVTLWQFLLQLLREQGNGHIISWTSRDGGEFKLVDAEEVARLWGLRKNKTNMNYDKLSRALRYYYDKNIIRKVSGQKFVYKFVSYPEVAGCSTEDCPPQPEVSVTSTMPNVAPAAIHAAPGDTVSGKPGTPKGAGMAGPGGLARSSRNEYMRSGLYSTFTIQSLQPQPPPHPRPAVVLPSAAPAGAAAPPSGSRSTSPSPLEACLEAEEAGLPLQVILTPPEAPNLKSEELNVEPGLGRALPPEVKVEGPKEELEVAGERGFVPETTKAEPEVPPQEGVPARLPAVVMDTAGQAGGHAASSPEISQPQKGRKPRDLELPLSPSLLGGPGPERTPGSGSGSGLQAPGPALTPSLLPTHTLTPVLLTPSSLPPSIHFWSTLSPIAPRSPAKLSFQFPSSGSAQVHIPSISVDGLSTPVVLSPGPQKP
Outline: as §1

GABPA = target: T3, GABPA (Homo sapiens, UniProt Q06546 1-454); conditions: protein: recombinant; tags: N-terminal GST; dsDNA, one strand shown
T3 sequence: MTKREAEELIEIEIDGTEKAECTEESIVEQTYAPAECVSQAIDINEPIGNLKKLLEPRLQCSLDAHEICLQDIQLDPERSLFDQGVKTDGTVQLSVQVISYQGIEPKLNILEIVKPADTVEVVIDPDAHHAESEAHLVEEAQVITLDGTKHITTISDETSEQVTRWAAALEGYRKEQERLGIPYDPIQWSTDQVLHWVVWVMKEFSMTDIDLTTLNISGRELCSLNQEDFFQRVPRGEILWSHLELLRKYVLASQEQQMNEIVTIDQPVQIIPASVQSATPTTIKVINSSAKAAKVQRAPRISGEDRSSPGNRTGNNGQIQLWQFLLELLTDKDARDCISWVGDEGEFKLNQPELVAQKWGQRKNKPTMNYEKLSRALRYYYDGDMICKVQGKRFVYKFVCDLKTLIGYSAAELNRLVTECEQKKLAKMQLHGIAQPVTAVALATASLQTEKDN
Outline: as §1

ERG = target: T4, ERG (Homo sapiens, UniProt P11308 1-479); conditions: protein: recombinant; tags: N-terminal GST; dsDNA, one strand shown
T4 sequence: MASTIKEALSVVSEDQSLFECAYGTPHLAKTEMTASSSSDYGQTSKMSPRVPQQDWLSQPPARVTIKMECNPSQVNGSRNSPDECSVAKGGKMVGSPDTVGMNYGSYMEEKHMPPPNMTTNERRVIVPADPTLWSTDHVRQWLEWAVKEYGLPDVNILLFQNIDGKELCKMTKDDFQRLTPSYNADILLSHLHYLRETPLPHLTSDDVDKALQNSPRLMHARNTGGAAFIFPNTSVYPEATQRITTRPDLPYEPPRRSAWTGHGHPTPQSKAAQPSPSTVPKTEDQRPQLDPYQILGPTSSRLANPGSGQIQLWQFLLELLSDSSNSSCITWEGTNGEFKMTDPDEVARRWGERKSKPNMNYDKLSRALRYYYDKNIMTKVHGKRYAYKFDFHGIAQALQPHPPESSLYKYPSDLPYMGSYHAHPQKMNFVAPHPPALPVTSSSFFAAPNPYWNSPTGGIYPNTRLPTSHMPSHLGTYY
Outline: as §1

ELF1 = ELF1 (Homo sapiens, UniProt P32519 1-619); conditions: protein: recombinant; tags: N-terminal GST; dsDNA, one strand shown
Outline: as §1

EHF = target: T5, EHF (Homo sapiens, UniProt Q9NZC4 1-300); conditions: protein: recombinant; tags: N-terminal GST; dsDNA, one strand shown
T5 sequence: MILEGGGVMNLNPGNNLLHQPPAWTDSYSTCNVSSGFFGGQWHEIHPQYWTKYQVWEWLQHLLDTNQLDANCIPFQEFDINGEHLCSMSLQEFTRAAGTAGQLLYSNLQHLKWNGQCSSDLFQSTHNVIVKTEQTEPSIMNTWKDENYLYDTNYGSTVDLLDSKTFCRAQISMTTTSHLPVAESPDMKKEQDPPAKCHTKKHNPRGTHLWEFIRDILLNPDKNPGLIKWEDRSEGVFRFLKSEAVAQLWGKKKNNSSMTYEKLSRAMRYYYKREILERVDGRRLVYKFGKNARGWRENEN
Outline: as §1

SPI1 = SPI1 (Homo sapiens, UniProt P17947 1-270); conditions: protein: recombinant; tags: N-terminal GST; dsDNA, one strand shown
Outline: as §1

SPIB = SPIB (Homo sapiens, UniProt Q01892 1-262); conditions: protein: recombinant; tags: N-terminal GST; dsDNA, one strand shown
Outline: as §1

ELK3 = target: T6, ELK3 (Homo sapiens, UniProt P41970 1-407); conditions: protein: recombinant; tags: N-terminal GST; dsDNA, one strand shown
T6 sequence: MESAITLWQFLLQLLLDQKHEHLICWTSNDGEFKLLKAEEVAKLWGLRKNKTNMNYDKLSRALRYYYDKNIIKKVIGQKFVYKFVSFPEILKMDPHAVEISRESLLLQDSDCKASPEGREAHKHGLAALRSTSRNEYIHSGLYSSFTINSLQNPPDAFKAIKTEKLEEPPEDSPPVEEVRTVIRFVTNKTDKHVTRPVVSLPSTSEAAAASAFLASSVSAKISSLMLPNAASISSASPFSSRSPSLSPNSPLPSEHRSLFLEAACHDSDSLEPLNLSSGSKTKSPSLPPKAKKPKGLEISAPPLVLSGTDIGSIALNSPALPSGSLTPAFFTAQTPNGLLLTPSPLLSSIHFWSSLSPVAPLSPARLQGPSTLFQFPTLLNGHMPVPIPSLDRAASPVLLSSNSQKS
Outline: as §1

FEV = target: T7, FEV (Homo sapiens, UniProt Q99581 1-238); conditions: protein: recombinant; tags: N-terminal GST; dsDNA, one strand shown
T7 sequence: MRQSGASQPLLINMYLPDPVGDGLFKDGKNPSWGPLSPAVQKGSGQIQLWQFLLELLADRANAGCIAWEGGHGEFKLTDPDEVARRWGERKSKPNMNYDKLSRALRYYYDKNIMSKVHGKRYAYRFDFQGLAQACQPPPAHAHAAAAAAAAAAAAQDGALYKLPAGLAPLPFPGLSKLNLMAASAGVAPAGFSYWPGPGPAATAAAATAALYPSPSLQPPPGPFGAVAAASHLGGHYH
Outline: as §1

ETV5 = ETV5 (Homo sapiens, UniProt P41161 1-510); conditions: protein: recombinant; tags: N-terminal GST; dsDNA, one strand shown
Outline: as §1

HSF1 = HSF1 (Homo sapiens, UniProt Q00613 1-529); conditions: protein: recombinant; tags: N-terminal GST; chain copies: 3; dsDNA, one strand shown
Outline: as §1

SPIC = target: T8, SPIC (Homo sapiens, UniProt Q8N5J4 1-248); conditions: protein: recombinant; tags: N-terminal GST; dsDNA, one strand shown
T8 sequence: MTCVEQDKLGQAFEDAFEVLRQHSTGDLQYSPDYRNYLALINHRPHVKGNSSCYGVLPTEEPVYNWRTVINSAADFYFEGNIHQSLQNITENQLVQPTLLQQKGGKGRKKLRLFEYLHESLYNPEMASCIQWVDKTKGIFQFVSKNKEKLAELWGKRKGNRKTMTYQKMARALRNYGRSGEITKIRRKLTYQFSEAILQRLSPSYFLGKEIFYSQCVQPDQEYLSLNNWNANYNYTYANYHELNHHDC
Outline: as §1

ELF4 = ELF4 (Homo sapiens, UniProt Q99607 1-663); conditions: protein: recombinant; tags: N-terminal GST; dsDNA, one strand shown
Outline: as §1

ELK4 = target: T9, ELK4 (Homo sapiens, UniProt P28324-2 1-405); conditions: protein: recombinant; tags: N-terminal GST; dsDNA, one strand shown
T9 sequence: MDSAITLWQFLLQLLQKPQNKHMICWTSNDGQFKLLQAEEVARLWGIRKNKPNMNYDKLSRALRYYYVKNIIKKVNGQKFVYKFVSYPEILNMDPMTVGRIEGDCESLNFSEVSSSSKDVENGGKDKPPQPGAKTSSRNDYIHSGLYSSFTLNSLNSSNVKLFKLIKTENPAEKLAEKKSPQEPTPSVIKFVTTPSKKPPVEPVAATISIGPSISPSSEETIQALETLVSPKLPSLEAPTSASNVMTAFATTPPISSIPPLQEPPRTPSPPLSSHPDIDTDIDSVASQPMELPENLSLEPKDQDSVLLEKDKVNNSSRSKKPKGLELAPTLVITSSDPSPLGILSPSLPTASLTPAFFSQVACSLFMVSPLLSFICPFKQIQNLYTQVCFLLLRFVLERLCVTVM
Outline: as §1

ETV2 = target: T10, ETV2 (Homo sapiens, UniProt O00321 1-342); conditions: protein: recombinant; tags: N-terminal GST; dsDNA, one strand shown
T10 sequence: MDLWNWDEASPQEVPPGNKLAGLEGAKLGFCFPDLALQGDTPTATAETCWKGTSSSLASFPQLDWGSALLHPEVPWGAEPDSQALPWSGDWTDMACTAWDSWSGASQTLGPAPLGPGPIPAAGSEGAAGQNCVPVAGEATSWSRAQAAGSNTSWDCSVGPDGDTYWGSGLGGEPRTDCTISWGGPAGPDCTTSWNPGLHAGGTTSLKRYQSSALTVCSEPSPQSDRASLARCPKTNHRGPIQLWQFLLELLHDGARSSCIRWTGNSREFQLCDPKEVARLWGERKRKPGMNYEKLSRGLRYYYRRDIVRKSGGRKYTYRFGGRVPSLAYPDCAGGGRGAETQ
Outline: as §1

ELF3 = target: T11, ELF3 (Homo sapiens, UniProt P78545 1-371); conditions: protein: recombinant; tags: N-terminal GST; dsDNA, one strand shown
T11 sequence: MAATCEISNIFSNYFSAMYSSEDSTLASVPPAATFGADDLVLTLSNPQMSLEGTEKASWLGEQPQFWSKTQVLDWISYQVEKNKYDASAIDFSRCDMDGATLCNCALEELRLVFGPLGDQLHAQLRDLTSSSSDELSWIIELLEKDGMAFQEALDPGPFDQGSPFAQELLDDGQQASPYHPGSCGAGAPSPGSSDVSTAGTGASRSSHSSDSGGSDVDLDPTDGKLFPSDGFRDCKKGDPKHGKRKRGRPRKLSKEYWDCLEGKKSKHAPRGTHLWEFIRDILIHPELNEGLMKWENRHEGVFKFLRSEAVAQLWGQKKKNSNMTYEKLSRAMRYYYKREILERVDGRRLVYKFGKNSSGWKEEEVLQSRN
Outline: as §1

CRX = CRX (Homo sapiens, UniProt O43186 1-299); conditions: protein: recombinant; tags: N-terminal GST; dsDNA, one strand shown
Outline: as §1

ETV1 = ETV1 (Homo sapiens, UniProt P50549 1-477); conditions: protein: recombinant; tags: N-terminal GST; dsDNA, one strand shown
Outline: as §1

Chain of ETV1 (P50549 whole entry): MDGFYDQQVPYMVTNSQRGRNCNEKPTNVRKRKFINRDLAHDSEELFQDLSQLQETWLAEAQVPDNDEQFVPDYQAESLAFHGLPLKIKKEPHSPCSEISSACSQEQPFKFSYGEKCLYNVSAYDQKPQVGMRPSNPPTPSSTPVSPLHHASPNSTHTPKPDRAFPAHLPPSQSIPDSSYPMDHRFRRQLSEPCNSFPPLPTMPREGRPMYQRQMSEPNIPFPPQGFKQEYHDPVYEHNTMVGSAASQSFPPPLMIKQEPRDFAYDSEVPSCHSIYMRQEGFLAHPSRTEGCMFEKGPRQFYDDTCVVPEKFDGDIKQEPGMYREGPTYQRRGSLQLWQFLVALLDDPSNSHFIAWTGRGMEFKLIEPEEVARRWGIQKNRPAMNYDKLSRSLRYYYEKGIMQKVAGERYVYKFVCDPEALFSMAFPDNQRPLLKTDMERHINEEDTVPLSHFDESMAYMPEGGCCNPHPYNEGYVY
Chain of ETV5 (P41161 whole entry): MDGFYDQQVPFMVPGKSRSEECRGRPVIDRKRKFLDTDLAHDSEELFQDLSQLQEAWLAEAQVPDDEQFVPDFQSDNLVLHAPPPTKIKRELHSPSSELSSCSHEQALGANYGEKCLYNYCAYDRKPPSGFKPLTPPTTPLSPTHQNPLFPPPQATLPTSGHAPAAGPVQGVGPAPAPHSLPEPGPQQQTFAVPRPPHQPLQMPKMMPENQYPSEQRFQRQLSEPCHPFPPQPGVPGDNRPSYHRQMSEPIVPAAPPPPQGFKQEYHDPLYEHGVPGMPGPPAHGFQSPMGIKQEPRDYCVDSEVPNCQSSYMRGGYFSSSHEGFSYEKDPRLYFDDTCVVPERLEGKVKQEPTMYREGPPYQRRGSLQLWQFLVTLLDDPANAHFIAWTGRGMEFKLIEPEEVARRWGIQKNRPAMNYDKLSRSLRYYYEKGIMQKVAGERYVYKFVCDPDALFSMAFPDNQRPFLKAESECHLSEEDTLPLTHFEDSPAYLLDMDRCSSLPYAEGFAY
Chain of CRX (O43186 whole entry): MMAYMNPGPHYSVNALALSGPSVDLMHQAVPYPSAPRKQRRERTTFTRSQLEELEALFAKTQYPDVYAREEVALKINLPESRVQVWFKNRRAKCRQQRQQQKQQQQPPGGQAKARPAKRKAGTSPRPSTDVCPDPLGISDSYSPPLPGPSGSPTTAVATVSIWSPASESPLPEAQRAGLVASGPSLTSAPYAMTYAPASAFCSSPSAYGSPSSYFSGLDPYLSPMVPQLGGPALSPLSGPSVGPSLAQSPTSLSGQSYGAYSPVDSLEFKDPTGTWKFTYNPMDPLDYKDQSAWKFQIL
Chain of ELF1 (P32519 whole entry): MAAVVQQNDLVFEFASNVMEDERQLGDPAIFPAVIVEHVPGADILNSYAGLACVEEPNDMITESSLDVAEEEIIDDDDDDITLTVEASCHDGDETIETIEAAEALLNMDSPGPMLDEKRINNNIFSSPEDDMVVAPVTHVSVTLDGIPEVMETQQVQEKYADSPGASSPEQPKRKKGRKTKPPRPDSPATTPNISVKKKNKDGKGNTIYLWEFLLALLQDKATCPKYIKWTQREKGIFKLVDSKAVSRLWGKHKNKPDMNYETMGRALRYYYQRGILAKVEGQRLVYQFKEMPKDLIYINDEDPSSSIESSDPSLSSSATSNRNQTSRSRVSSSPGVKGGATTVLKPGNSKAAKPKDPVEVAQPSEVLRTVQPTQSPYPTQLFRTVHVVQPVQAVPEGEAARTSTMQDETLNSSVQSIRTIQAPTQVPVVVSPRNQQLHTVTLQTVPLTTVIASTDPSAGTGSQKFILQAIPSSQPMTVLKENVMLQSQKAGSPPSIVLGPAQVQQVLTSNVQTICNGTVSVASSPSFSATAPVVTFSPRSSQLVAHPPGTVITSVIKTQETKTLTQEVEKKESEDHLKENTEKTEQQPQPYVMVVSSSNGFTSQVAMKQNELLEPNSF
Chain of SPIB (Q01892 whole entry): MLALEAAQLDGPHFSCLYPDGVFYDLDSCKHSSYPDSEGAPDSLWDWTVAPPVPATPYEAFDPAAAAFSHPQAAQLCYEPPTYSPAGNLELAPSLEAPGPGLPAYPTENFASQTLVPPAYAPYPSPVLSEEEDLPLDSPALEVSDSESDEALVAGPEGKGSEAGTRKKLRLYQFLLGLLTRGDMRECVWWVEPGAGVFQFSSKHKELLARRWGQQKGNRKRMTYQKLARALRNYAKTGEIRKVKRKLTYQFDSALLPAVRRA
Chain of HSF1 (Q00613 whole entry): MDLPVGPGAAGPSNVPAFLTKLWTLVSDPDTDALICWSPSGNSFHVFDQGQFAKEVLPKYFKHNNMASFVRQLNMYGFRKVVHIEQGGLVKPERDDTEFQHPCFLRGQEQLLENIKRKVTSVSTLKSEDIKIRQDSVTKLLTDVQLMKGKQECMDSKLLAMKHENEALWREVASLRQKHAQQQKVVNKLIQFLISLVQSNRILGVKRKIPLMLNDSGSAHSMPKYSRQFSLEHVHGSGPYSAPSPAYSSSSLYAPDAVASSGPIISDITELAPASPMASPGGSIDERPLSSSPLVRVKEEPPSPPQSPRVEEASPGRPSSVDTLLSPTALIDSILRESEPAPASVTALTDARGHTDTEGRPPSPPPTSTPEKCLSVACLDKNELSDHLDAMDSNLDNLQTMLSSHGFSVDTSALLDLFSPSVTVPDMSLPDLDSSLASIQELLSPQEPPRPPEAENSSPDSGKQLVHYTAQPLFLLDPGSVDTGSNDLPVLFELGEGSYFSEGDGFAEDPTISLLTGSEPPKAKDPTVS
Chain of ELF4 (Q99607 whole entry): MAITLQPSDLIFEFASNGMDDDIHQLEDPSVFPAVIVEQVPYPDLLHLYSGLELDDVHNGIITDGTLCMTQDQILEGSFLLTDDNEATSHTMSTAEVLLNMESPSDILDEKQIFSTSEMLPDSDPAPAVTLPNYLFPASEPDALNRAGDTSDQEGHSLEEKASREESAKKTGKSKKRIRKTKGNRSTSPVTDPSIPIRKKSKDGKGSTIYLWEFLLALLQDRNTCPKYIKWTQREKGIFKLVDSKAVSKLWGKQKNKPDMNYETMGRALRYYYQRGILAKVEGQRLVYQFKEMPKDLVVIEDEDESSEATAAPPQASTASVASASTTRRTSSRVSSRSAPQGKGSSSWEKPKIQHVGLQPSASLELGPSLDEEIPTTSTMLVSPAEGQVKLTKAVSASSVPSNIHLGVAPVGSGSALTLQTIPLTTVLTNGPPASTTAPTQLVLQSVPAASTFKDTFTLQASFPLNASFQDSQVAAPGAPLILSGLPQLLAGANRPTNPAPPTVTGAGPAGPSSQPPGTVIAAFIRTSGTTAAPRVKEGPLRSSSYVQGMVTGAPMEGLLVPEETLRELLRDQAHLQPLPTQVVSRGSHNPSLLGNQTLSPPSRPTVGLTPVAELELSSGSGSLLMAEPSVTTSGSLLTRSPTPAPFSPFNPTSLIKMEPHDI

GTAAAC
binding signal (FLI1): 1.16 fold enrichment (6-mer frequency, TF over GST control)
binding signal (ELK1): 1.26 fold enrichment (6-mer frequency, TF over GST control)
binding signal (GABPA): 1.26 fold enrichment (6-mer frequency, TF over GST control)
binding signal (ERG): 1.19 fold enrichment (6-mer frequency, TF over GST control)
binding signal (ELF1): 1.17 fold enrichment (6-mer frequency, TF over GST control)
binding signal (EHF): 1.25 fold enrichment (6-mer frequency, TF over GST control)
binding signal (SPI1): 1.25 fold enrichment (6-mer frequency, TF over GST control)
binding signal (SPIB): 1.25 fold enrichment (6-mer frequency, TF over GST control)
binding signal (ELK3): 1.25 fold enrichment (6-mer frequency, TF over GST control)
binding signal (FEV): 1.17 fold enrichment (6-mer frequency, TF over GST control)
binding signal (ETV5): 1.18 fold enrichment (6-mer frequency, TF over GST control)
binding signal (HSF1): 1.03 fold enrichment (6-mer frequency, TF over GST control)
binding signal (SPIC): 1.23 fold enrichment (6-mer frequency, TF over GST control)
binding signal (ELF4): 1.23 fold enrichment (6-mer frequency, TF over GST control)
binding signal (ELK4): 1.27 fold enrichment (6-mer frequency, TF over GST control)
binding signal (ETV2): 1.15 fold enrichment (6-mer frequency, TF over GST control)
binding signal (ELF3): 1.38 fold enrichment (6-mer frequency, TF over GST control)
binding signal (CRX): 1.07 fold enrichment (6-mer frequency, TF over GST control)
binding signal (ETV1): 1.22 fold enrichment (6-mer frequency, TF over GST control)
